PubChem BioAssay (Tox21)
A number with no mark means an inactive call. Records with an inconclusive call do not appear. Entries that show only a call come without a potency. Activity calls are given as the source filed them. Unless noted, calls come from the whole dose curve; as a rule, active = well fitted curve in the direction sought with a large enough effect in the repeat runs; inconclusive = weak or mixed curves; inactive = no such curve, though single readings can be large; an effect the other way counts as inactive or inconclusive.

Tests used:
[1] = qHTS RealTime-Glo MT Cell Viability Assay in HepG2 cells - 24 hour (AID 1224867); note: nearly all actives have a fitted effect of over 50% in size; note: potency is the fitted concentration of half-maximal effect
Method in brief: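 Compound treatment began 5 h after plating HepG2 cells (600/well) with NanoLuc luciferase and prosubstrate. Plates stayed at 37 C for 40 h; luminescence was captured at six time points, 0 h through 40 h.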

[2] = qHTS RealTime-Glo MT Cell Viability Assay in HEK293 cells - 32 hour (AID 1224868); note: nearly all actives have a fitted effect of over 50% in size; note: potency is the fitted concentration of half-maximal effect; for activity change, negative = cytotoxic: top concentration of the series differs between compounds
Method in brief: (§1)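 Quantitative high-throughput screen of the Tox21 10K library in HEK293: cells and RealTime-Glo reagents plated together, compound added at 5 h, luminescence monitored through 40 h at 37 C.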

[3] = A CellTox Green Cytotoxicity Assay to monitor cytotoxicity in HEK293 cells - 0 hour (AID 1224869); note: nearly all actives have a fitted effect of over 50% in size; note: potency is the fitted concentration of half-maximal effect
Method in brief: (§2)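 Tox21 screen in HEK293: membrane-impermeant cyanine dye fluoresces on binding dead-cell DNA; compound pinned 5 h post-seeding, plates held at 37 C, signal read repeatedly through 40 h.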

[4] = qHTS RealTime-Glo MT Cell Viability Assay in HepG2 cells - 40 hour (AID 1224870); note: nearly all actives have a fitted effect of over 50% in size; note: potency is the fitted concentration of half-maximal effect
Method in brief: (§3)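 HepG2 cells mixed with RealTime-Glo MT reagents (NanoLuc plus cell-permeant prosubstrate) were seeded at 600 cells/well, incubated 5 h at 37 C/5% CO2, then pinned with compounds in DMSO; nonlytic luminescence tracked viability during 40 h treatment.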

[5] = A CellTox Green Cytotoxicity Assay to monitor cytotoxicity in HEK293 cells - 40 hour (AID 1224871); note: nearly all actives have a fitted effect of over 45% in size; note: potency is the fitted concentration of half-maximal effect
Method in brief: as §2

[6] = qHTS RealTime-Glo MT Cell Viability Assay in HEK293 cells - 16 hour (AID 1224872); note: nearly all actives have a fitted effect of over 50% in size; note: potency is the fitted concentration of half-maximal effect; for activity change, negative = cytotoxicity: top concentration of the series differs between compounds
Method in brief: as §1

[7] = qHTS RealTime-Glo MT Cell Viability Assay in HepG2 cells - 8 hour (AID 1224873); note: nearly all actives have a fitted effect of over 55% in size; note: potency is the fitted concentration of half-maximal effect
Method in brief: as §3

[8] = qHTS RealTime-Glo MT Cell Viability Assay in HEK293 cells - 40 hour (AID 1224874); settings: RealTime-Glo luminescence; max response: hits give low values; note: nearly all actives have a fitted effect of over 50% in size; note: potency is the fitted concentration of half-maximal effect
Method in brief: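 HEK293 + NanoLuc + prosubstrate, 600 cells/well; 5 h, 37 C/5% CO2; compound 23 nL in DMSO by pintool; 37 C; luminescence read at 0, 8, 16, 24, 32 and 40 h time points.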

[9] = qHTS assay to identify small molecule antagonists of the estrogen related receptor (ERR) signaling pathway from Tox21 library (AID 1224848); note: nearly all actives have a fitted effect of over 50% in size; note: potency is the fitted concentration of half-maximal effect
Method in brief: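 First, 2,000 ERR cells per well were plated and held 6 h at 37 C/5% CO2. Next, compounds in DMSO were pinned in and left 18 h at 37 C. Finally, ONE-Glo was added and luminescence read after 30 min at room temperature.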

[10] = qHTS assay to identify small molecule agonists of the estrogen related receptor (ERR) signaling pathway from Tox21 library (AID 1224849; calls by dose curve; note: nearly all actives have a fitted effect of over 15% in size); settings: ERR reporter cell line, ONE-Glo luciferase, 18 h; at 92.4 µM (top of the series) unless noted
Method in brief: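 Tox21 compounds tested for ERR agonism in an NTP reporter cell line: 18 h treatment at 37 C, then ONE-Glo luminescence.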

## COc1cc2ncnc(Nc3cccc(Cl)c3)c2cc1OC
[1]
  activity change, negative = cytotoxicity: -0.467% [at 15.8 µM]
[2]
  activity change, negative = cytotoxic: 0.667% [at 15.8 µM]
[3]
  cytotoxicity: -7.5% [at 15.8 µM]
[4]
  activity change, negative = cytotoxic: 25.7% [at 15.8 µM]
[5]
  cytotoxicity increase: -0.731% [at 15.8 µM]
[6]
  activity change, negative = cytotoxicity: -3.69% [at 15.8 µM]
[7]
  viability change, negative = cytotoxic: -19.1% [at 15.8 µM]

## O=C(O)CN(CCCN(CC(=O)O)CC(=O)O)CC(=O)O
[1]
  activity change, negative = cytotoxicity: -3.25% [at 15.8 µM]
[2]
  activity change, negative = cytotoxic: -12.4% [at 15.8 µM]
[3]
  cytotoxicity: -2.37% [at 15.8 µM]
[4]
  activity change, negative = cytotoxic: 22.2% [at 15.8 µM]
[5]
  cytotoxicity increase: 0.268% [at 15.8 µM]
[6]
  activity change, negative = cytotoxicity: -5.66% [at 15.8 µM]
[7]
  viability change, negative = cytotoxic: -18.6% [at 15.8 µM]
[8]
  max response: -7.68%

## CC(O)(c1ccc(Cl)cc1)c1ccc(Cl)cc1
[9]
  Potency: 61.1 µM (active)
[10]
  activity change, positive = activation: -43.9%
[2]
  Potency: 24.5 µM (active)
[4]
  Potency: inactive
[6]
  Potency: 38.9 µM (active)
[8]
  Potency: 24.5 µM (active)

## O=C(CCCCCCCCc1cccnc1)N1CCC(C=C(c2ccccc2)c2ccccc2)CC1
[9]
  Potency: 21.7 µM (active)
[10]
  activity change, positive = activation: -69.2%
[2]
  Potency: 21.9 µM (active)
[3]
  Potency: inactive
[6]
  Potency: 21.9 µM (active)
[7]
  Potency: 49 µM (active)

## O[Si](c1ccccc1)(c1ccccc1)c1ccccc1
[10]
  activity change, positive = activation: -39.7%
[1]
  Potency: inactive
[2]
  Potency: 38.9 µM (active)
[3]
  Potency: inactive
[4]
  Potency: inactive
[5]
  Potency: inactive
[7]
  Potency: inactive
[8]
  Potency: 38.9 µM (active)

## CCc1cccc(C)c1N(C(=O)C(=O)O)C(C)COC (stereo not drawn)
[1]
  Potency: inactive
[2]
  Potency: inactive
[3]
  Potency: inactive
[4]
  Potency: inactive
[5]
  Potency: inactive
[6]
  Potency: inactive
[7]
  Potency: inactive
[8]
  max response: 10.9%

## CCSCC
[1]
  Potency: inactive
[2]
  Potency: inactive
[3]
  Potency: inactive
[4]
  Potency: inactive
[5]
  Potency: inactive
[6]
  Potency: inactive
[7]
  Potency: inactive

## CC1(C)[C@H](C(=O)OCc2cccc(Oc3ccccc3)c2)[C@@H]1C=C(Cl)Cl
[1]
  Potency: inactive
[2]
  Potency: inactive
[3]
  Potency: inactive
[4]
  Potency: inactive
[5]
  Potency: inactive
[6]
  Potency: inactive
[7]
  Potency: inactive
[8]
  max response: 4.05%

## Brc1cc(Br)cc(Br)c1
[9]
  Potency: inactive
[1]
  Potency: inactive
[2]
  Potency: inactive
[3]
  Potency: inactive
[4]
  Potency: inactive
[5]
  Potency: inactive
[6]
  Potency: inactive
[7]
  Potency: inactive
[8]
  max response: 0.239%

## Cc1ccc2nc(-c3ccc(N)cc3)sc2c1S(=O)(=O)O
[1]
  Potency: inactive
[2]
  Potency: inactive
[3]
  Potency: inactive
[4]
  Potency: inactive
[5]
  Potency: inactive
[6]
  Potency: inactive
[7]
  Potency: inactive
[8]
  max response: -21.6%

## O=C(c1ccccc1)c1ccc(Cl)cc1
[1]
  Potency: inactive
[2]
  Potency: inactive
[3]
  Potency: inactive
[4]
  Potency: inactive
[5]
  Potency: inactive
[6]
  Potency: inactive
[7]
  Potency: inactive
[8]
  max response: 0.405%

## CCN(CC)c1ccc(N=Nc2ccccc2)cc1
[1]
  Potency: inactive
[2]
  Potency: 49 µM (active)
[3]
  Potency: inactive
[4]
  Potency: inactive
[5]
  Potency: inactive
[6]
  Potency: 49 µM (active)
[7]
  Potency: inactive
[8]
  Potency: 54.9 µM (active)

## CCN(CC)c1ccc(C=O)c(O)c1
[10]
  activity change, positive = activation: -16.4%
[1]
  Potency: inactive
[2]
  Potency: inactive
[3]
  Potency: inactive
[4]
  Potency: inactive
[5]
  Potency: inactive
[6]
  Potency: inactive
[7]
  Potency: inactive
[8]
  max response: -15%

## O=C1OC(O)C(C(Cl)Cl)=C1Cl (stereo not drawn)
[3]
  Potency: inactive
[5]
  Potency: inactive
[7]
  Potency: inactive

## CCCCCCCCCC[N+](C)(CCCCCCCCCC)CCC[Si](OC)(OC)OC
[1]
  Potency: 43.6 µM (active)
[2]
  Potency: 27.5 µM (active)
[4]
  Potency: 43.6 µM (active)
[5]
  Potency: 43.6 µM (active)
[6]
  Potency: 27.5 µM (active)
[7]
  Potency: 49 µM (active)
[8]
  Potency: 27.5 µM (active)

## CCCCC/C=C\C=C\C(=O)OCC
[3]
  Potency: inactive
[4]
  Potency: 51 µM (active)
[5]
  Potency: 20.3 µM (active)
[7]
  Potency: inactive
[8]
  Potency: 57.2 µM (active)

## C1=CCCC1
[1]
  Potency: inactive
[4]
  Potency: inactive
[7]
  Potency: inactive

## C/C(=C\c1ccc(C(=O)O)cc1)c1ccc2c(c1)C(C)(C)CCC2(C)C
[1]
  Potency: inactive
[2]
  Potency: inactive
[4]
  Potency: inactive
[5]
  Potency: inactive
[6]
  Potency: inactive
[7]
  Potency: inactive
[8]
  max response: -17.3%

## CCN(CC)c1ccc2c(c1)Oc1cc(N(CC)CC)ccc1C21OC(=O)c2ccccc21
[1]
  Potency: inactive
[4]
  Potency: inactive
[5]
  Potency: 16.9 µM (active)
[7]
  Potency: inactive

## CN(C/C=C/c1ccccc1)Cc1cccc2ccccc12
[3]
  Potency: 19 µM (active)
[5]
  Potency: 21.3 µM (active)
[6]
  Potency: inactive

## C=CC(=O)OCC(Br)CBr (stereo not drawn)
[1]
  Potency: inactive
[7]
  Potency: inactive

## Cc1ccc(C2OC[C@@H]3OC(c4ccc(C)cc4)O[C@H]([C@H](O)CO)[C@@H]3O2)cc1 (stereo partly drawn)
[1]
  Potency: inactive
[7]
  Potency: inactive

## CCC(=O)OC/C=C(\C)CCC=C(C)C
[1]
  Potency: inactive
[2]
  Potency: inactive
[4]
  Potency: inactive
[5]
  Potency: inactive
[6]
  Potency: inactive
[7]
  Potency: inactive
[8]
  max response: -0.115%
